Source: PubChem
Compounds with a hit are over-represented: about 3.5% of the library has one in this group of screens.
Rv3671c inh = inhibitors of M. tuberculosis serine protease Rv3671c; P9WHR9; inhibition, % at 5.96 µM; 320,000 tested, 0.048% active; AID 2606; in the data active means inhibition above about 38%;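 further: extracellular domain of Rv3671c used as enzyme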
FadD28 binding = inhibitors of Mycobacterium tuberculosis FadD28 bisubstrate binding | FadD28 bisubstrate probe binding, fluorescence polarization | inhibition, % at 12.5 µM | 360,000 tested, 0.22% active | AID 588549; in the data active means inhibition above about 8.5%, passing the limit was not always enough; inconclusive means no clear call, values can overlap the other calls
Mtb UGM inh = Mtb UDP-galactopyranose mutase inhibition; P9WIQ1; purified UGM, fluorescence polarization probe displacement; inhibition, % at 10 µM; 320,000 tested, 0.06% active; in the data active means inhibition above about 10%, passing the limit was not always enough; inconclusive means no clear call, values can overlap the other calls
Mtb FBA inh = Mtb fructose-bisphosphate aldolase inhibition | P9WQA3 | purified M. tuberculosis FBA, fluorescence read-out | inhibition, % at 1 µM | 360,000 tested, 2.3% active | AID 588726
Target sequence (P9WQA3 whole entry, looked up): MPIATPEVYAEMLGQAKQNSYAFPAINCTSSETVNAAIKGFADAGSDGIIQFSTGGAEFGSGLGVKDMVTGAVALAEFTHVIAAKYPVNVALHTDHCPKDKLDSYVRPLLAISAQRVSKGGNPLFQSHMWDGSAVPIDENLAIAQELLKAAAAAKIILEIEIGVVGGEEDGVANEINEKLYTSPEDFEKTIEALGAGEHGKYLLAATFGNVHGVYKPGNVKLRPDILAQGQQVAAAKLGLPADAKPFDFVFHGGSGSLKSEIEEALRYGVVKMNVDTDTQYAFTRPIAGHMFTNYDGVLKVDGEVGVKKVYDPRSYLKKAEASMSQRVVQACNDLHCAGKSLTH
Mtb hypoxia rep = Mtb hypoxia fluorescent reporter inhibition | M. tuberculosis hypoxia-regulated fluorescent reporter, fluorescence | fluorescence inhibition, % (test concentration not listed) | 300,000 tested, 0.1% active | AID 1159583; in the data active means fluorescence inhibition mostly above about 23%, no sharp cut-off; inactive means mostly below about 17%
GDH-TPI counter-1 = inhibits GDH-TPI coupling enzymes, artifact for Mtb FBA screen; inhibition, % at 4.8 µM; 360,000 tested, 1.2% active; AID 588335; GDH-TPI coupled enzyme counterscreen, NADH absorbance; in the data active means inhibition above about 30%
Mtb FBA confirm = confirmation of M. tuberculosis fructose-bisphosphate aldolase inhibitors | inhibition, % at 1 µM | AID 651616 | 5,600 tested, 78% active | purified M. tuberculosis FBA, fluorescence read-out | shares compounds with Mtb FBA inh
GDH-TPI counter-2 = GDH-TPI inhibition counter-screen for FBA inhibitors | shares compounds with Mtb FBA inh | GDH-TPI coupled enzyme counterscreen, fluorescence | inhibition, % at 1 µM | 5,600 tested, 81% active | AID 652141; in the data active means inhibition above about 10%
Numbers stand for hits; n = inactive; u = inconclusive; x = no result given; + = active, no number. Unless noted, no stated cut-off is given here; in the data, active means inhibition above about 27%; inactive means the rest.

SMILES	Rv3671c inh	FadD28 binding	Mtb UGM inh	Mtb FBA inh	Mtb hypoxia rep	GDH-TPI counter-1	Mtb FBA confirm	GDH-TPI counter-2
Cc1ccc(/C=C(\C#N)C(=O)NCC2CCCO2)o1 (centres undefined)	n	n	n	n	n	n	x	x
CCCOc1c(Br)cc(C2C3=C(CCCC3=O)N(C)C3=C2C(=O)CCC3)cc1OC	n	n	n	42	n	n	+	+
CCCCNC(=O)c1cn(CC(C)C)c(=O)c2c1c1ccccc1n2C	n	n	n	n	n	n	x	x
CCNC(=S)N1CCc2cc(OC)c(OC)cc2C1COc1ccccc1OC (centres undefined)	n	n	n	38	n	n	+	+
CCn1c(SCC(=O)Nc2ccc(-c3nc4ccc(C)cc4s3)cc2)nnc1-c1ccccc1	n	x	n	x	x	x	x	x
CN1CCN(Cc2c(O)ccc3cc(Br)ccc23)CC1	n	x	n	x	n	x	x	x
CC1(C(=O)N(CC(=O)NC2CCCC2)Cc2ccco2)CC(=O)N=C2C=CC=CN21 (centres undefined)	n	n	n	65.0	n	n	118.4	71.9
COc1cccc(-c2nn(-c3ccc(F)cc3)cc2C(=O)NCC2CCCO2)c1 (centres undefined)	n	n	x	47	n	n	+	+
O=C(NN=C/C=C/c1ccc2c(c1)OCO2)c1cccnc1	x	x	x	x	n	x	x	x
CC(C)CN1CCC(=O)N(C(CN=[N+]=[N-])Cc2ccccc2)CC1 (centres undefined)	x	x	x	x	n	x	x	x
CCCn1c(O)c(N=NC(=O)CNC(=O)/C=C/c2ccc(OC)cc2)c2ccccc21	n	n	n	n	n	n	x	x
COC(=O)c1cc2ccc(OC)cc2c2cc(OC)c(OC)cc12	n	n	n	62	n	n	n	n
Cc1cc(NN=Cc2ccc(O)cc2O)nc(N2CCOCC2)n1	x	x	x	x	n	x	x	x
O=C(c1ccccc1)c1nc2c(n1O)CCCCC2	n	n	n	n	n	n	x	x
CCCCn1nnnc1NCc1cccnc1	n	n	n	30	x	n	+	+
Cc1c(C)c2ccc(OCC(=O)NCCN3CCOCC3)c(C)c2oc1=O	n	n	n	46.8	n	n	+	+
CC(C)OP(=O)(OC(C)C)C(C=O)=NNc1ccc([N+](=O)[O-])cc1	x	x	x	x	n	x	x	x
COc1ccc(-c2nc3ccc(C)cn3c2Cc2cccc(F)c2)cc1OC	x	n	x	59	x	x	66	65
CC(=NN=C(N)SC1CC(=O)N(c2ccccc2)C1=O)c1cccs1 (centres undefined)	x	x	x	x	n	x	x	x
CSc1nncc(C(C)=NNc2ccccc2)n1	x	x	x	x	n	x	x	x
CC1CN(C(C)CO)C(=O)c2cccc(NC(=O)Nc3ccc(C(F)(F)F)cc3)c2OC1CN(C)S(C)(=O)=O (centres undefined)	x	x	x	x	n	x	x	x
CCOC(=O)N1CCN(C(=O)c2cn(C)c(=O)c3c2c2ccccc2n3C)CC1	n	n	n	41	n	n	128	108
COc1ccc(C=C2C(=O)OC(C)(C)OC2=O)cc1OC	n	n	n	n	x	n	x	x
COP1(=O)C=CC(N(Cc2ccccc2)S(=O)(=O)c2ccccc2[N+](=O)[O-])C(C)O1 (centres undefined)	x	x	x	x	n	x	x	x
CN(C)CCN(Cc1cc2cc3c(cc2[nH]c1=O)OCO3)C(=S)NCC1CCCO1 (centres undefined)	n	n	n	50	n	n	n	n
SMILES	Rv3671c inh	FadD28 binding	Mtb UGM inh	Mtb FBA inh	Mtb hypoxia rep	GDH-TPI counter-1	Mtb FBA confirm	GDH-TPI counter-2
Cc1coc2c1c(C)cc1oc(=O)c(CC(=O)NCC(=O)NCC(=O)O)c(C)c12	x	n	n	93.4	n	n	+	+
CCOc1ccc2oc(-c3ccccc3)c(C(N)=O)c2c1	n	n	n	68.9	n	n	+	198.7
CCOC(CCNC(=O)c1cn(CCOC)c(=O)c2c1c1ccccc1n2C)OCC	n	n	n	29.8	n	n	77.2	65.8
CCOC(=O)c1[nH]c2ccc(C(=O)OC)cc2c1C(=O)OCC	n	n	n	46	n	n	114	93
COCCCNC(=O)Cc1c(C)c2c(cc(C)c3c(C(C)(C)C)coc32)oc1=O	n	n	n	36.3	n	n	62.0	53.6
CSc1ncc(C(=O)Nc2cccc(S(N)(=O)=O)c2)n1-c1ccccc1	n	n	n	39.3	n	n	168.2	131.9
CC1=CC=CC2=NC(=O)CC(C)(C(=O)N(CC(=O)NC3CCCC3)c3ccccc3C)N12 (centres undefined)	n	n	n	110	n	n	121	95
COc1ccc(C=NNC(=O)c2ccc(NS(=O)(=O)c3cccs3)cc2)cc1	x	x	x	x	n	x	x	x
Cc1ccc(C(O)c2ncc(-c3cccc4ccccc34)[nH]2)c(C)c1 (centres undefined)	x	n	x	38.9	x	n	+	+
COC(=O)C1=C(C)N(Cc2ccccc2)C(=NCc2cc(OC)c(OC)c(OC)c2)NC1CCc1ccccc1 (centres undefined)	x	x	x	x	n	x	x	x
Cc1nn(-c2ccccc2)nc1C(=O)OCC(=O)N1CCC(C)CC1	n	n	n	28	n	n	94	77
CCCCN(CC)C(=O)c1cc2c(=O)[nH]c3ccc(C)cc3c2s1	x	n	n	n	n	n	x	x
O=C(CSc1ccc2nc(-c3ccccc3)cn2n1)NCC1CCCO1 (centres undefined)	n	n	n	111	n	n	+	+
Cc1cc(C)cc(NC(=O)COC(=O)c2cccc(S(=O)(=O)N3CCCCC3)c2)c1	n	n	n	n	n	n	x	x
c1ccc2c(c1)ccc1[nH]c3c(c12)CCCC3	x	n	x	43	x	n	75	69
CCC(=O)Nc1cccc(C2=NN(c3ccccc3)C(c3ccc(OC)cc3)C2)c1 (centres undefined)	n	n	n	77.1	n	n	104.0	69.0
Cc1cccn2c(=O)c3cc(C#N)c(=O)n(-c4c(C)n(C)n(-c5ccccc5)c4=O)c3nc12	n	n	n	n	n	n	x	x
CCOc1ccc(C=NN2C(=O)C(CC(=O)Nc3ccc(F)cc3F)SC2=NC)cc1OC (centres undefined)	x	x	x	x	n	x	x	x
CCCCCn1c(N)c(C#N)c2nc3ccccc3nc21	n	n	n	111	n	n	n	n
CCOC(=O)CCSc1nc(C)c2cc(OC)ccc2n1	n	n	n	36	n	n	140	116
CC(=NNC(=O)CNC(=O)COc1ccccc1)c1ccc(Cl)cc1	x	x	x	x	n	x	x	x
CCOc1ccc(-c2cc(C(=O)N3CCCC3)c3ccccc3n2)cc1	n	n	n	91	n	n	152	131
c1ccc(CNc2ccccn2)cc1	n	n	n	n	n	n	x	x
CCOc1cc(C2C3=C(CCCC3=O)N(CC(=O)O)C3=C2C(=O)CCC3)ccc1OC	n	n	n	n	n	n	x	x
O=c1[nH]c2cc3c(cc2cc1CN(CCN1CCOCC1)C(=S)NCC1CCCO1)OCO3 (centres undefined)	n	n	n	34	n	n	124	125
